# Reference: PubChem BioAssay
# Calls of active or inactive are those of the source.
# What was measured:
# [1] = target: Albumin (Bos taurus) (UniProt P02769); test: bovine serum albumin binders on microarray, profiling panel, artefact control for SMM control protein annotation, biochemical, small-molecule microarray, Alexa647 label, 635/667 nm fluorescence (AID 1118); details: BSA-A647 binding, fluorescence 635 nm, higher = more signal;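 further: score merges 667 nm emission intensity and signal-to-noise per printed compound spot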
# Albumin (Bos taurus), sequence (P02769 whole entry, looked up): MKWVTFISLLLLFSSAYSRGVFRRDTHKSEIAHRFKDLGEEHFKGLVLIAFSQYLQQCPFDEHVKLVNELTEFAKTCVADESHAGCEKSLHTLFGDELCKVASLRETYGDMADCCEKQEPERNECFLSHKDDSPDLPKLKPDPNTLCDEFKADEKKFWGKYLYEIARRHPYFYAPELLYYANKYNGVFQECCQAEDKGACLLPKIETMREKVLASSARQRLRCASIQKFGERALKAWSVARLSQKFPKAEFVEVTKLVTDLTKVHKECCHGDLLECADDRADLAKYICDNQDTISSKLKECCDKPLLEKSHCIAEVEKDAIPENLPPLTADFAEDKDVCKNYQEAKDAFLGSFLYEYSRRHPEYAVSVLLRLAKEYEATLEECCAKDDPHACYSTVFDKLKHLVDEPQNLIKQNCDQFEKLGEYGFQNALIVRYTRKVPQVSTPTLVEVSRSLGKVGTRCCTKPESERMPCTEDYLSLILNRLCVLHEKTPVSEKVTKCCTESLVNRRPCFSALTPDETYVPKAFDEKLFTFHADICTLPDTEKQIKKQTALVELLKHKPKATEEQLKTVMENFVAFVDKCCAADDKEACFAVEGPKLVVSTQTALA
# [2] = small-molecule microarray binders of probe aXIP, primary screen, biochemical, NeuroSMM set, 635/667 nm fluorescence (AID 1119); details: higher = more signal, called active from +8 up or from −8 down;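 further: probe is the protein aXip251-270 applied at 1 µg/mL to compound-printed slides; binding of probe to printed compounds measured as 667 nm fluorescence plus signal to noise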
# [3] = small-molecule binders of probe aNOTCH3, primary screen, biochemical, small-molecule microarray, 635/667 nm fluorescence (AID 1120); details: higher = more signal;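 further: probe is a biotin-tagged antibody raised against NOTCH3 rather than NOTCH3 protein; score merges spot fluorescence near 667 nm with spot signal to noise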
# [4] = small-molecule binders of probe aNOTCH2, primary screen, biochemical, small-molecule microarray, 635/667 nm fluorescence (AID 1121); details: higher = more signal;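 further: score merges feature fluorescence read at 667 nm with its signal to noise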
# [5] = target: Carbonic anhydrase 2 (Homo sapiens) (UniProt P00918); test: CAII small-molecule binders, profiling panel, biochemical, small-molecule microarray, Alexa647-labelled CAII (AID 1122); details: CAII-A647 binding fluorescence, higher = more signal
# [6] = COS7 lysate on small-molecule microarray, probe aHis, 635 nm (AID 1123); details: COS7 cell lysate, fluorescence, higher = more signal;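 further: z-score combines 667nm fluorescence intensity with signal-to-noise per printed compound spot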
# [7] = compound binding in COS7 lysate, probe aLAP1, primary screen, cell lysate, small-molecule microarray (AID 1124); details: probe aLAP1, fluorescence, higher = more signal;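 further: lysate comes from COS7 cells expressing LAP1 and is applied at 0.3 µg/mL; score merges spot fluorescence near 667 nm with signal-to-noise over triplicate slides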
# [8] = system: Sam68 (KHDRBS1); test: Sam68 small-molecule binders, primary screen, biochemical, small-molecule microarray, 635 nm fluorescence (AID 1125); details: small-molecule microarray binding, higher = more signal;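 further: score merges 667 nm channel intensity with signal to noise over triplicate slides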
# [9] = system: Chordin-like protein 2 (CHRDL2); test: CHRDL2 small-molecule binders, primary screen, biochemical, small-molecule microarray, 635 nm fluorescence (AID 1126); details: small-molecule microarray binding, fluorescence 635 nm; higher = more signal;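 further: printed compound slides probed with Chrdl2 protein at 4 µg/mL for 1 h at 4 C; score merges 667 nm emission intensity with signal to noise over three replicate slides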
# [10] = target: Concanavalin-A (Canavalia ensiformis) (UniProt P02866); test: ConA small-molecule binders, primary screen, artefact control for SMM control protein annotation, biochemical, small-molecule microarray, Alexa647 label, 635 nm (AID 1127); details: ConA-A647 binding fluorescence, higher = more signal;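 further: z combines 667 nm emission intensity with signal-to-noise across three replicate slides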
# Concanavalin-A (Canavalia ensiformis), sequence (P02866 whole entry, looked up): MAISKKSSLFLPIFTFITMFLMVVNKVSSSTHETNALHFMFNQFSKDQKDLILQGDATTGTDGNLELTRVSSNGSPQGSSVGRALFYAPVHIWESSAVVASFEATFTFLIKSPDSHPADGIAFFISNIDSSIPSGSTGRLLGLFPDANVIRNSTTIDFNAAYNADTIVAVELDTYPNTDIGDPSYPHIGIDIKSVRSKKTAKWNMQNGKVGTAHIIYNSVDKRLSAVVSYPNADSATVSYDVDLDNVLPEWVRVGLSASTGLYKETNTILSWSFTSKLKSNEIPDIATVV
# [11] = anti-His antibody binders, primary screen, artefact control for SMM control protein annotation, biochemical, small-molecule microarray, 635 nm fluorescence (AID 1128); details: anti-His Alexa647 antibody binding, higher = more signal;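 further: score merges feature fluorescence with signal-to-noise for each printed compound spot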
# [12] = system: Human papillomavirus type 1a E7 protein (residues 1-88); test: HPV1a E7 small-molecule binders, primary screen, biochemical, small-molecule microarray, residues 1-88, 635 nm (AID 1129); details: small-molecule microarray binding, fluorescence 635 nm; higher = more signal
# [13] = target: Focal adhesion kinase 1 (Homo sapiens) (UniProt Q05397); test: small-molecule microarray binders of FAK, primary screen, biochemical, 635/667 nm fluorescence, BSA, DTT (AID 1130); details: PTK2 binding, 635 nm fluorescence, higher = more signal;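 further: composite of spot emission at 667 nm and signal to noise over triplicate slides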
# Focal adhesion kinase 1 (Homo sapiens), sequence (Q05397 whole entry, looked up): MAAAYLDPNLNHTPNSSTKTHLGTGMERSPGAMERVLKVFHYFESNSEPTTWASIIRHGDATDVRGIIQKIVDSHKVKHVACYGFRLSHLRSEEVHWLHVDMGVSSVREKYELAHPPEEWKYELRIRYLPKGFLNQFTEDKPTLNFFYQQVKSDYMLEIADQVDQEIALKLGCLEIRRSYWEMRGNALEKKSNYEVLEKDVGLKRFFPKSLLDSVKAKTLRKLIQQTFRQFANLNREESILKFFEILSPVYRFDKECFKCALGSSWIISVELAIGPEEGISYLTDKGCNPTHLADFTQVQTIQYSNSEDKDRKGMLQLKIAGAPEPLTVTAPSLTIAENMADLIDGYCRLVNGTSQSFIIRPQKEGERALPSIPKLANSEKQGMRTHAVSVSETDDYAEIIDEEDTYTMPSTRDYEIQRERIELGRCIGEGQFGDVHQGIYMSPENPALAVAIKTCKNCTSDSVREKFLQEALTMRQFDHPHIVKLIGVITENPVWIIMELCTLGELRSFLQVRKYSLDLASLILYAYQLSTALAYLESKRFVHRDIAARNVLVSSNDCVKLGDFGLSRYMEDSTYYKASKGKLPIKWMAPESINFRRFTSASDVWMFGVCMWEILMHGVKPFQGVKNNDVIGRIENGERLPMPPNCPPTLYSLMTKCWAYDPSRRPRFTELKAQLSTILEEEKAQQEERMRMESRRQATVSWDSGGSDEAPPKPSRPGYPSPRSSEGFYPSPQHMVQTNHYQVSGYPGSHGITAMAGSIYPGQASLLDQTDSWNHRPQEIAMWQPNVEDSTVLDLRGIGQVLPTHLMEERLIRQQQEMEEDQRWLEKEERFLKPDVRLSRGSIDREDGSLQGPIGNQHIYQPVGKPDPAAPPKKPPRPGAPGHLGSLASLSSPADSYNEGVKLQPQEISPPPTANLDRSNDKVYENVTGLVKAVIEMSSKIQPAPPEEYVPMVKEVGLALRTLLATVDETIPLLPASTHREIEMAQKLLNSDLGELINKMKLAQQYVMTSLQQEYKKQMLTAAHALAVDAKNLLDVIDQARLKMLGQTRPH
# [14] = system: Fibrinogen (Alexa647-labelled); test: fibrinogen binders on compound microarrays, profiling panel, artefact control for SMM control-protein annotation, biochemical, small-molecule microarray, 635/667 nm fluorescence (AID 1131); details: fibrinogen-A647 binding fluorescence, higher = more signal;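 further: z-score merges 667 nm fluorescence with per-spot signal-to-noise over triplicate slides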
# [15] = target: Follistatin (Homo sapiens) (UniProt P19883); test: follistatin binders on small-molecule microarrays, primary screen, biochemical, small-molecule microarray, 635/667 nm fluorescence (AID 1132); details: FST binding, 635 nm fluorescence, higher = more signal
# Follistatin (Homo sapiens), sequence (P19883 whole entry, looked up): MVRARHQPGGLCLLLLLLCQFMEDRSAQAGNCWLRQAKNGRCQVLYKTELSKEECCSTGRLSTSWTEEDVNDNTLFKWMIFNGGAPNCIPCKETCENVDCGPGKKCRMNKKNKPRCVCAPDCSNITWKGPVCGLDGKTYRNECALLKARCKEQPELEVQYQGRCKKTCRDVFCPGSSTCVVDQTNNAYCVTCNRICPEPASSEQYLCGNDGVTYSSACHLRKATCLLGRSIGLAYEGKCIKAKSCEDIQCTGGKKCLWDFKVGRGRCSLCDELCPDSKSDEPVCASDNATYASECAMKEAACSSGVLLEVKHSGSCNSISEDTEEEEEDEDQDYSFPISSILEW
# [16] = target: Fibroblast growth factor 2 (Homo sapiens) (UniProt P09038); test: FGF2 binders on small-molecule microarrays, primary screen, biochemical, small-molecule microarray, 635/667 nm fluorescence (AID 1133); details: small-molecule microarray binding, FGF2, fluorescence 635/667; higher = more signal
# Fibroblast growth factor 2 (Homo sapiens), sequence (P09038 whole entry, looked up): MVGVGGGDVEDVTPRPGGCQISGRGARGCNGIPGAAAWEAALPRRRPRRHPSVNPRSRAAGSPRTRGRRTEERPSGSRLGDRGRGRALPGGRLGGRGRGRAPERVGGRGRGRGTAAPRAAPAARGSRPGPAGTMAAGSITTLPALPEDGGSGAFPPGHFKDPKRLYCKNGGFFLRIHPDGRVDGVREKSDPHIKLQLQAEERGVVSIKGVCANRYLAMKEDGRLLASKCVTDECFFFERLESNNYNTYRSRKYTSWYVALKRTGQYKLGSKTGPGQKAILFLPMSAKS
# [17] = mitochondrial membrane potential change in A549 cells, profiling panel, cell-based, JC-1 fluorescence, basal, 24 h, 100 nL (AID 1138); details: higher = more signal;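 further: A549 lung adenocarcinoma cells under basal conditions with no added stimulus; test concentration not given here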
# [18] = system: Lefty1; test: Lefty1 binders on small-molecule microarrays, primary screen, biochemical, small-molecule microarray, 635/667 nm fluorescence (AID 1139); details: small-molecule microarray binding, fluorescence 635/667; higher = more signal
# [19] = system: wheat germ agglutinin (Triticum aestivum), Alexa647-labelled; test: wheat germ agglutinin binders on compound microarrays, profiling panel, artefact control for SMM control-protein annotation, biochemical, small-molecule microarray, 635/667 nm fluorescence (AID 1140); details: WGA-A647 binding, 635 nm fluorescence, higher = more signal;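 further: score merges 667 nm feature emission with signal to noise over triplicate slides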
# [20] = target: Luciferin 4-monooxygenase (Photinus pyralis) (UniProt P08659); test: firefly luciferase enzyme inhibitors, primary screen, biochemical, luminescence, purified enzyme, 2006 set (AID 1141); details: SteadyGlo luminescence, 30 min, higher = more signal, called active from +8 up or from −8 down;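 further: cell-free assay with purified firefly luciferase at 100 ng per well in PBS; test concentration not given here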
# Luciferin 4-monooxygenase (Photinus pyralis), sequence (P08659 whole entry, looked up): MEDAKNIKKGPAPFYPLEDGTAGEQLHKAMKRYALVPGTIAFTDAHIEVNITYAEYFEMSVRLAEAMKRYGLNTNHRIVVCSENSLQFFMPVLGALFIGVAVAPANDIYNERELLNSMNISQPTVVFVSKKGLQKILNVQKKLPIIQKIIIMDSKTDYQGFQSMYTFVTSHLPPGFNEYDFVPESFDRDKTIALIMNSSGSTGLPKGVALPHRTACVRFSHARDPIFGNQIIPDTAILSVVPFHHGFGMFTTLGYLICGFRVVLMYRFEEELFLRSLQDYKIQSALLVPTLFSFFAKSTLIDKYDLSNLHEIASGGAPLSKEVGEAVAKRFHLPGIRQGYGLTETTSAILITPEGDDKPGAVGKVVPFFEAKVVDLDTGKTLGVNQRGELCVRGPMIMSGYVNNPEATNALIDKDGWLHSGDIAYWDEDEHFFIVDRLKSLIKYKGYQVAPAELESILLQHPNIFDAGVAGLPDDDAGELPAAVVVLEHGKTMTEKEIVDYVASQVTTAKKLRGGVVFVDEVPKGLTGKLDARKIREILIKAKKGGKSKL
SMILES,composite z-score [1],composite Z-score [2],composite z-score [3],composite z-score [4],composite z-score [5],composite z-score [6],composite z-score [7],composite z-score [8],composite z-score [9],composite z-score [10],composite z-score [11],composite z-score [12],composite z-score [13],composite z-score [14],composite z-score [15],composite z-score [16],z-score [17],composite z-score [18],composite z-score [19],z-score [20]
COC(=O)c1ccc(C23CC2(C(NP(=O)(c2ccccc2)c2ccccc2)c2ccccc2)C3)cc1 (stereo not given),0.982,0.117 (inactive),0.325,0.359,0.819,2.8,1.02,0.921,-1.12,0.484,2.12,1.14,1.2,0.984,1.11,-0.575,2.44,-0.414,1.15,-5.98 (inactive)
C=CC[C@@]1(C(=O)N2CCOCC2)N=C(c2ccc(OCCCO)cc2)O[C@@H]1c1ccccc1N=[N+]=[N-],0.872,-0.885 (inactive),0.364,0.0753,0.419,2.43,1,1.29,-0.142,1.09,1.58,1.24,0.304,0.752,1.33,1.05,0.0318,0.135,1.13,-11.4 (active)
CC(=O)NCCCC[C@@H]1NC(=O)[C@@H]2C[C@H](C(=O)NCCCCN(C)C)[C@H](c3ccc(O)cc3)N2C1=O,-0.503,0.48 (inactive),-0.292,-0.14,-0.0303,-0.089,0.765,-0.781,0.46,-0.612,0.231,-0.529,-0.2,-2.52,0.296,1.14,0.485,-0.0932,0.225,0.869 (inactive)
C=CC[C@@H](OC(=O)Nc1ccc(OC)cc1)c1ccc(O)c2ccccc12,0.32,0.786 (inactive),0.278,-0.133,0.349,1.53,-0.09,1.3,1.34,0.913,0.235,1.17,2,0.656,1.39,1.94,-1.3,1.35,0.542,-6.72 (inactive)
C=CCNC(=O)[C@@H]1[C@H]2C(=O)O[C@H](c3ccccc3)[C@H](c3ccccc3)N2[C@H](c2ccc(OCCO)cc2)[C@@]12C(=O)Nc1ccccc12,0.507,-0.551 (inactive),0.0773,-0.157,0.692,1.91,0.262,1.29,0.228,1.11,0.797,1.22,0.102,0.934,1.1,0.516,0.253,1.03,0.496,-8.15 (active)
